In PubChem BioAssay (EPA / NIEHS) one finds outcome and AC50 data, which are given here for 11 compounds.

Inconclusive results are not listed. The source made the active and inactive calls. How the source made its calls, unless noted: active means hit-call score of the fitted dose curve at least 0.9, where 1 is the maximum; inactive means score below 0.9.

By AC50 is commonly meant the midpoint of the concentration-response curve, whichever way the signal moves.

Read-out in assay [1]: Monokine induced gamma interferon (MIG), CXCL9 (gene 4283)
Nature of the assay: BSK_KF3CT_MIG: BioMAP Diversity Plus: KF3CT Assay for Monokine induced gamma interferon (MIG) Biomarker Activity (AID 2284248). The following applies: primary human keratinocytes with fibroblasts. Put shortly: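 MIG in dosed human skin co-cultures was measured by ELISA at 24 h, relative to DMSO.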

Read-out in assay [2]: Collagen I, COL1A1 (gene 1277)
Briefly: BSK_hDFCGF_CollagenI: BioMAP Diversity Plus: hDFCGF Assay for Collagen I Biomarker Activity (AID 2284250). The settings on record: primary human foreskin fibroblasts. In a few lines: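 Primary human foreskin fibroblasts (hDFCGF system) exposed to chemical for 24 h; Collagen I measured by ELISA. Activity fitted in the positive direction relative to DMSO baseline, with SRB total-protein staining in parallel cultures for overt cytotoxicity.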

Read-out in assay [3]: Interferon-inducible T-cell alpha chemoattractant (ITAC), CXCL11 (gene 6373)
Nature of the assay: BSK_hDFCGF_ITAC: BioMAP Diversity Plus: hDFCGF Assay for Interferon-inducible T-cell alpha chemoattractant (ITAC) Biomarker Activity (AID 2284251). The following applies: primary human foreskin fibroblasts. In a few lines: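 Fibroblasts (human foreskin, primary) are treated with chemical, cultured 24 h, then assayed for I-TAC by ELISA. Overt toxicity is checked in parallel cultures by sulforhodamine B staining of total protein at the same time point.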

Read-out in assay [4]: Plasminogen activator inhibitor-1 (PAI1), SERPINE1 (gene 5054)
Briefly: BSK_KF3CT_PAI1: BioMAP Diversity Plus: KF3CT Assay for Plasminogen activator inhibitor-1 (PAI1) Biomarker Activity (AID 2284252). The settings on record: primary human keratinocytes with fibroblasts. Put shortly: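 Human primary keratinocyte/foreskin fibroblast co-culture was dosed with compound and sampled at 24 h. PAI-1 was quantified by ELISA, with activity fitted in the positive direction relative to DMSO vehicle as baseline.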

Read-out in assay [5]: Interleukin-8 (IL8), CXCL8 (gene 3576)
Nature of the assay: BSK_KF3CT_IL8: BioMAP Diversity Plus: KF3CT Assay for Interleukin-8 (IL8) Biomarker Activity (AID 2284254). The following applies: primary human keratinocytes with fibroblasts. Put shortly:
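Using parallel SRB-stained cultures to flag overt toxicity, the study quantified IL-8 by ELISA in human keratinocyte–foreskin fibroblast co-cultures 24 h after dosing, with DMSO as negative control and baseline.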

Read-out in assay [6]: Intercellular Adhesion Molecule 1 (ICAM1), ICAM1 (gene 3383)
Nature of the assay: BSK_BE3C_ICAM1: BioMAP Diversity Plus: BE3C Assay for Intercellular Adhesion Molecule 1 (ICAM1) Biomarker Activity (AID 2284278).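 Further: cell-surface ICAM-1 protein level quantified by ELISA.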 The following applies: primary human bronchial epithelial cells. In a few lines:
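Primary human bronchial epithelial cells were exposed to compound for 24 h, after which cell-surface ICAM-1 was quantified by ELISA. Activity was fitted in the gain-of-signal direction against DMSO as negative control and baseline.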

Assay [7] can be described thus: CCTE_Mundy_HCI_Cortical_NOG_BPCount: CCTE's Neurite Outgrowth Assay in rat cortical cells for Branch Point Count, Mundy Lab (AID 2284237). In a few lines: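 Measured 50.33 h after dosing, this morphology endpoint uses rat primary cortical cultures labelled for betaIII-tubulin. Branch points are quantified by high-content imaging, with DMSO as negative control and baseline.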

A short description of assay [8]: CCTE_Mundy_HCI_hNP1_Casp3_7: CCTE's Caspase-Glo 3/7 Assay in human neuroprogenitor cells for Apoptosis, Mundy Lab (AID 2284240). In a few lines: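 Apoptosis is scored by activated caspase-3/7 luminescence in WA09-derived neural progenitor cells, measured 26.5 h after chemical dosing. Values represent gain of signal relative to DMSO vehicle.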
Read-out in assay [9]: Collagen I, COL1A1 (gene 1277)
Nature of the assay: BSK_MyoF_CollagenI: BioMAP Diversity Plus: MyoF Assay for Collagen I Biomarker Activity (AID 2284238). The settings on record: primary human lung fibroblasts. Put shortly: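 Measured by ELISA: Collagen I from human lung fibroblasts 24 h after compound addition, analysed for signal gain with DMSO as baseline; overt toxicity read from SRB staining of parallel cultures at the same time.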

Read-out in assay [10]: Collagen III, COL3A1 (gene 1281)
Briefly: BSK_MyoF_CollagenIII: BioMAP Diversity Plus: MyoF Assay for Collagen III Biomarker Activity (AID 2284239). The settings on record: primary human lung fibroblasts. Put shortly:
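Multiplexed cell assay in lung fibroblasts, harvested at 24 h post-dose. Collagen III detected by ELISA, with positive-direction fitting relative to DMSO vehicle.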

Read-out in assay [11]: Interleukin 17F (IL17F), IL17F (gene 112744)
Briefly: BSK_BT_xIL17F: BioMAP Diversity Plus: BT Assay for Interleukin 17F (IL17F) Biomarker Activity (AID 2284243). The following applies: primary human B cells with PBMC. Put shortly:
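Luminex readout of IL-17F secretion, 24 h; cells: human B cells with PBMC; positive-direction analysis, DMSO control.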

Read-out in assay [12]: Basic fibroblast growth factor (bFGF), FGF2 (gene 2247)
Nature of the assay: BSK_MyoF_bFGF: BioMAP Diversity Plus: MyoF Assay for Basic fibroblast growth factor (bFGF) Biomarker Activity (AID 2284246). The following applies: primary human lung fibroblasts. Put shortly: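 Human lung fibroblasts were dosed with chemicals and bFGF was quantified by ELISA 24 h later. Activity was fitted in the gain-of-signal direction relative to DMSO as negative control and baseline. Parallel SRB total-protein staining tracked overt cytotoxicity.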

Read-out in assay [13]: Collagen IV, COL4A1 (gene 1282)
Briefly: BSK_MyoF_CollagenIV: BioMAP Diversity Plus: MyoF Assay for Collagen IV Biomarker Activity (AID 2284247). The following applies: primary human lung fibroblasts. In a few lines: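 Primary human lung fibroblasts were exposed to test chemicals and sampled 24 h after dosing. Collagen IV levels were measured by ELISA and fitted in the positive direction against DMSO as negative control and baseline.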

Read-out in assay [14]: Plasminogen activator inhibitor-1 (PAI1), SERPINE1 (gene 5054)
Nature of the assay: BSK_MyoF_PAI1: BioMAP Diversity Plus: MyoF Assay for Plasminogen activator inhibitor-1 (PAI1) Biomarker Activity (AID 2284256).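 On outcome: PAI-1 protein level measured by ELISA in fibroblast cultures; PAI-1 read 24 h after compound addition.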 The settings on record: primary human lung fibroblasts. In a few lines: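 In this multiplexed primary-cell system, fibroblasts from human lung received compound for 24 h before ELISA detection of PAI-1; overt toxicity was checked by SRB (0.1%, TCA-fixed, 560 nm) in parallel wells.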

Read-out in assay [15]: Interleukin-8 (IL8), CXCL8 (gene 3576)
Nature of the assay: BSK_MyoF_IL8: BioMAP Diversity Plus: MyoF Assay for Interleukin-8 (IL8) Biomarker Activity (AID 2284261). The settings on record: primary human lung fibroblasts. Put shortly:
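DMSO-normalised, upward-fitted IL-8 ELISA signal; human lung fibroblasts, 24 h chemical treatment.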

Read-out in the next assay: Decorin, DCN (gene 1634)
Briefly: BSK_MyoF_Decorin: BioMAP Diversity Plus: MyoF Assay for Decorin Biomarker Activity (AID 2284265). The following applies: primary human lung fibroblasts. In a few lines:
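In this multiplexed fibroblast system, secreted or surface decorin is detected by ELISA one day after dosing, with increases scored against the DMSO vehicle.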

The nature of assay [16]: BSK_MyoF_SRB: Viability Assessment in the BioMAP Diversity Plus: MyoF Assay (AID 2284267).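 Further: total protein by SRB absorbance in parallel cultures as cytotoxicity measure; cells assessed 24 h after compound addition.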 The settings on record: primary human lung fibroblasts. Put shortly: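 Human lung fibroblasts dosed with chemical and assessed 24 h later for overt cytotoxicity in parallel cultures. Total protein quantified by sulforhodamine B staining (0.1% SRB after 10% TCA fixation), read at 560 nm, analysed in positive direction versus DMSO baseline.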

Read-out in assay [17]: TIMP metallopeptidase inhibitor 1 (TIMP1), TIMP1 (gene 7076)
Briefly: BSK_MyoF_TIMP1: BioMAP Diversity Plus: MyoF Assay for TIMP metallopeptidase inhibitor 1 (TIMP1) Biomarker Activity (AID 2284269). The settings on record: primary human lung fibroblasts. In a few lines:
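ELISA read-out of TIMP-1 from primary human lung fibroblast cultures 24 h after compound dosing; gain of signal relative to DMSO vehicle baseline defines activity.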

Assay [18] can be described thus: CCTE_Mundy_HCI_hNP1_CellTiter: CCTE's Cell Titer-Glo 2 Assay in human neuroprogenitor cells for Viability, Mundy Lab (AID 2284241; active means hit-call score of the fitted dose curve at least 0.9, where 1 is the maximum). Put shortly: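 Human neural progenitor cells (hNP1, WA09-derived) were plated on poly-L-ornithine/laminin and grown 40 to 44 hours at 37 °C, 5% CO2 before chemical addition. Twenty-four hours later, ATP was measured by CellTiter-Glo luminescence; loss of signal versus DMSO indicates reduced viability.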

Take `CN1C(=O)N(C)C(O)C1O` (stereo not drawn): the result in assay [1], in [2], in [3], in assay [4], in assay [5] and in assay [6] was inactive.
As to `CC1(C)S[C@@H]2[C@H](NC(=O)COc3ccccc3)C(=O)N2[C@H]1C(=O)O`, the result in [7] and in assay [8] was inactive.
In the case of `O=Nc1ccc(O)cc1`, the outcome in [9], in [10], in [11], in [12], in assay [13] and in [14] was inactive. Besides, the outcome in [15] is “inactive”; with Decorin, DCN (gene 1634) it was “inactive”; in [16] it was “inactive”; in assay [17], “inactive”.
On to `N#[N+]c1ccc2c(S(=O)(=O)[O-])cccc2c1O`, for which the outcome in assay [9], in assay [10], in [11], in assay [12], in [13] and in assay [14] was inactive. Also, the outcome was “inactive” in assay [15]; “inactive” with Decorin, DCN (gene 1634); “inactive” in assay [16]; “inactive” in assay [17].
In the case of `N[C@H]1C(O)O[C@H](CO)[C@H](O)[C@@H]1O` (stereo partly drawn), the compound was classed as inactive in assay [7], in assay [8] and in [18].
Consider `CO[Si](OC)(OC)c1ccccc1`, for which the outcome in [1], in [2], in assay [3], in [4], in assay [5] and in [6] was inactive.
On to `O=C(c1ccc(O)cc1)c1ccc(O)cc1O`, for which the outcome in [1], in assay [2], in assay [3], in [4], in assay [5] and in assay [6] was inactive.
On to `COc1ccc2nc(N)sc2c1`, for which the result in assay [9], in assay [10], in [11], in assay [12], in assay [13] and in assay [14] was inactive. The outcome in assay [15] is “inactive”; with Decorin, DCN (gene 1634), “inactive”; in assay [16] it was “inactive”; in assay [17], “inactive”.
For the compound `c1ccc2c(c1)ccc1cc3c(ccc4ccccc43)cc12`, the result in [9], in assay [10], in assay [11], in assay [12], in assay [13] and in assay [14] was inactive. The outcome in assay [15] is “inactive”; with Decorin, DCN (gene 1634), “inactive”; in assay [16], “inactive”; in assay [17] it was “inactive”.
As to `C=CC(=O)OCC(Br)CBr` (stereo not drawn), the half-maximal activity concentration (AC50) was 20 µM (active) in [9]; 32.7 µM (active) in assay [10]; 15.4 µM (active) in assay [11]; 37.5 µM (active) in [12]; 3.97 µM (active) in assay [13]; 7.93 µM (active) in [14]. Besides, the AC50 in assay [16] and in assay [17] was 20 µM (active) in each case. The outcome was “inactive” in assay [15] and “inactive” in the assay with Decorin, DCN (gene 1634).
As to `C#CC1(O)CC[C@H]2[C@@H]3CCC4=CCCC[C@@H]4[C@H]3CC[C@@]21C` (stereo partly drawn), the AC50 in assay [9] is 22.4 µM (active); in assay [10], 31.8 µM (active); in [11], 28.6 µM (active); in [12], 33 µM (active); in [14] it was 32 µM (active); in [15], 30.4 µM (active). The half-maximal activity concentration (AC50) is 31.4 µM (active) in the assay with Decorin, DCN (gene 1634); 30.1 µM (active) in assay [16]; 33.1 µM (active) in assay [17]. Besides, the outcome in [13] was inactive.
